Source: PubChem (National Center for Advancing Translational Sciences (NCATS))
Only some compounds are listed: those with a hit (about 2.9% of all), similar ones and a draw of the others.
B2AR arrestin – beta2AR (human) beta-arrestin recruitment activity; Potency, µM (series often up to 46.1 µM), without a hit: at the highest dose activation, usual class: activators; P07550; beta-arrestin recruitment to beta2AR, cell-based reporter; AID 492947; 0.02% of 330,000 active;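 further: potency means the concentration at half of the fitted maximal effect; 0% = DMSO controls and full agonism = EC100 isoproterenol or metaproterenol; nearly all actives have a fitted effect of over 65% in size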
a7 integrin act – integrin-mediated muscular dystrophy alleviation activation | alpha7betagal myoblasts, beta-gal FDG fluorescence, 48 h | Potency, µM (top dose mostly 38.3 µM), without a hit: at the highest dose activation, usual class: activators | 0.064% of 350,000 active;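 further: potency means the concentration at half of the fitted maximal effect; 100% = response of the positive control SU9516; nearly all actives have a fitted effect of over 60% in size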
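Alpha7betagal+/- myoblasts (passage 13) were plated 16-24 hr, then exposed to compounds (1:260 dilution of DMSO stock) for 48 hours at 37C. After MPER lysis, β-galactosidase reporter activity was read as FDG fluorescence (ex 480/em 540) after 30 minutes.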
D3 ag – D3 dopamine receptor (human) agonism. P35462. D3R DiscoveRx beta-arrestin cells, luminescence, 90 min. max activation, %. 0.58% of 410,000 active; in the data active means max activation above about 30%; further: 0% is about no effect
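Agonist-mode cell screen: cells plated at 1500/well and incubated overnight at 37 °C, then exposed to library compounds for 90 min at 37 °C. Detection reagent was added for 30–60 min at room temperature, and luminescence was read.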
IDH1 R132H inh – inhibitors of human mutant IDH1 R132H. 0.093% of 390,000 active. AID 602179. IDH1-R132H enzyme, NADPH consumption, diaphorase/resazurin fluorescence. Potency, µM (titrated, usually from 76.6 µM), inactives show at the highest dose activity change, negative = inhibition, hits mostly inhibitors. O75874; further: potency means the concentration at half of the fitted maximal effect; on the % scale 0 is the no-effect control and ±100 the full control effect; nearly all actives have a fitted effect of over 65% in size
Target sequence (O75874 whole entry R132H, stated change not applied): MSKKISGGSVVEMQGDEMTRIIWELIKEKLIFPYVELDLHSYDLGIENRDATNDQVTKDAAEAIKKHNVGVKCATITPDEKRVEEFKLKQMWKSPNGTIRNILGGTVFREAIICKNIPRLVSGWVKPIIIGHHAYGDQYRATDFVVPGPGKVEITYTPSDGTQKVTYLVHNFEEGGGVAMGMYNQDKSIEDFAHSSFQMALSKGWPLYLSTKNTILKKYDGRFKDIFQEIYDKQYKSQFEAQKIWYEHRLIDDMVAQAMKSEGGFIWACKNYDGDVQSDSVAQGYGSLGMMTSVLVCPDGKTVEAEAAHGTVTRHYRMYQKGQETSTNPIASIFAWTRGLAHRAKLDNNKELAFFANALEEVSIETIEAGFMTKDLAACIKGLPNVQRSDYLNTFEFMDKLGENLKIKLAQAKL
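IDH1-R132H (0.5 ug/mL) preincubated 30 min with compound, then NADPH (0.016 mM) and alpha-KG (2 mM) added; 80 min at RT, pH 7.5. Remaining NADPH coupled via diaphorase/resazurin to fluorescence (540/590 nm); concentration-response curves normalized to no-enzyme control.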
D3 antag – antagonists of human D3 dopamine receptor; max response, negative = inhibition, %; 2.5% of 360,000 active; D3R cells, DiscoveRx beta-arrestin luminescence, antagonist mode; hits give low values; P35462; AID 652054; in the data active means max response below about -50%; inconclusive means no clear call, values can overlap the other calls; further: on the % scale 0 is the no-effect control and ±100 the full control effect
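Cells plated overnight at 1500 cells/well, then exposed to library compounds with dopamine controls for 90 minutes at 37 degrees C. DiscoveRx reagent added for 30–60 minutes at room temperature; luminescence read, quantitative HTS format.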
IDH1 autofl – counter-screen for mutant IDH1 inhibitors: fluorescence interference. 750 tested, under 10 active. shares compounds with IDH1 R132H inh. inhibition of signal, % at 51.2 µM. Resorufin detection reagent fluorescence interference, cell-free;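 further: 0% = wells with normal resorufin and full inhibition = wells lacking resorufin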
IDH1 WT – selectivity of mutant IDH1 inhibitors: human wild-type IDH1; shares compounds with IDH1 R132H inh; WT IDH1 enzyme, NADPH diaphorase/resazurin fluorescence; Potency, µM (titrated, usually from 115 µM), without a hit: at the top dose activity change, negative = inhibition, most hits filed as inhibitors; 9% of 750 active; AID 623995;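 further: potency means the concentration at half of the fitted maximal effect; 0% = full WT IDH1 enzyme control and full inhibition = no enzyme wells; nearly all actives have a fitted effect of over 55% in size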
Target sequence (O75874 whole entry, looked up): as the sequence (O75874 whole entry R132H, stated change not applied) above, with H132R counted along it
IDH1 R132H conf – inhibits human mutant IDH1 enzyme in cherrypick confirmation. shares compounds with IDH1 R132H inh. IDH1 R132H enzyme, NADPH diaphorase/resazurin fluorescence. Potency, µM (series often up to 76.6 µM), inactives show top-dose activity change, negative = inhibition, usual class: inhibitors. 83% of 750 active. AID 624002; further: potency means the concentration at half of the fitted maximal effect; nearly all actives have a fitted effect of over 50% in size
The depositor's hits bear a star; ? = inconclusive; . = no result shown; [ ] = remark or other dose. Unless noted, the call rests on the fitted dose curve; in most records, active means well fitted curve in the direction sought with a large enough effect; inconclusive means small, poorly fitted or top-dose-only effect, or another doubt; inactive means no such curve, though single readings can be large; an effect the other way counts as inactive or inconclusive.

SMILES | B2AR arrestin | a7 integrin act | D3 ag | IDH1 R132H inh | D3 antag | IDH1 autofl | IDH1 WT | IDH1 R132H conf
CC1CN(CCOc2ccc(Cl)c(Cl)c2)CC(C)O1 (configuration not stated) | 0% | -22% | -19 | 11% | ? | . | . | .
CC1(C)Oc2ccc3ccc(=O)oc3c2/C(=C/Nc2cccc(O)c2)C1=O | 0% | 24% | 8 | ? | 31 | 5 | 32% | 40µM*
CN=c1scc(-c2ccccc2F)n1/N=C/c1ccc[nH]1 | 0% | 3% | -8 | -5% | -24 | . | . | .
COc1cc(C2c3c(-c4ccccc4O)n[nH]c3C(=O)N2Cc2ccncc2)cc(OC)c1OC (configuration not stated) | . | . | 3 | -14% | . | . | . | .
CCC(=O)N1CCN(c2ccc(NC(=O)c3ccc(C#N)cc3F)cc2Cl)CC1 | 0% | -5% | 17 | 2% | 6 | . | . | .
O=[N+]([O-])c1cccnc1N1CCN(Cc2ccc3c(c2)OCO3)CC1 | 0% | 20% | 18 | 17% | 0 | . | . | .
CC1(C)S[C@@H]2[C@H](NC(=O)C(C(=O)Oc3ccc4c(c3)CCC4)c3ccccc3)C(=O)N2[C@H]1C(=O)O (some centres not stated) | . | . | -11 | . | . | . | . | .
O=C(C=P(c1ccccc1)(c1ccccc1)c1ccccc1)c1ccccc1-c1ccccc1C(=O)C=P(c1ccccc1)(c1ccccc1)c1ccccc1 | . | -54% | -3 | 23µM* | -89* | 2 | ? | 3.2µM*
COC(=O)c1cnc(N2CCN(c3ccc(OC)cc3)CC2)c2ccccc12 | . | . | 10 | 16% | . | . | . | .
NC(=O)OC[C@@H]1[C@H](NC(=O)/C(=N\OCC(=O)O)c2csc(N)n2)C(=O)N1S(=O)(=O)O | . | . | 1 | . | . | . | . | .
COc1ccc(C2c3c(-c4cc(Cl)c(C)cc4O)n[nH]c3C(=O)N2Cc2cccnc2)cc1OC (configuration not stated) | 0% | 5% | 10 | ? | 6 | 8 | 5% | 28µM*
COc1ccc(-c2nn(-c3ccccc3)cc2/C=C2/SC(=S)N(CCC(=O)O)C2=O)c(C)c1 | 0% | -13% | -8 | 46µM* | ? | 2 | ? | 35µM*
CCOC(=O)N1CCN(c2cc(=O)n(-c3ccc(OCC)cc3)c(=O)[nH]2)CC1 | 0% | -9% | 20 | -3% | 6 | . | . | .
Cc1ccc(OCC(=O)Nc2ccc(C(=O)OCc3cc(=O)n4nc(C5CC5)sc4n3)cc2)cc1 | . | . | -6 | 4% | . | . | . | .
CNC(=O)COc1ncnc2sc(C)c(C)c12 | 0% | -3% | -12 | 2% | 0 | . | . | .
Cc1ccsc1C1Nc2ccc3ncccc3c2C2=C1C(=O)CC(C)(C)C2 (configuration not stated) | 0% | 11% | -16 | ? | ? | -19 | ? | 2.8µM*
COc1ccc(C2C(C#N)=C(N)N(c3sc4c(c3C#N)CCCC4)C3=C2C(=O)CC(C)(C)C3)cc1OC (configuration not stated) | 0% | 1% | -4 | ? | 0 | 3 | -4% | -25%
O=C(CSc1nnc2c(n1)[nH]c1ccc(F)cc12)Nc1ccccc1F | 0% | ? | 2 | 0% | -11 | . | . | .
O=S(=O)(Nc1ccc(S(=O)(=O)Nc2nccs2)cc1)c1ccc(Br)cc1 | 0% | 4% | 1 | ? | -1 | 2 | 8% | 40µM*
Cc1ccc(S(=O)(=O)Oc2ccc3c(c2)O/C(=C\c2cccnc2)C3=O)cc1 | 0% | -10% | 10 | ? | 10 | -10 | -3% | 25µM*
Cc1cccc(/C=N/Nc2cc(N3CCOCC3)nc(N3CCOCC3)n2)c1 | 0% | -38% | 0 | ? | -21 | -1 | -5% | 13µM*
Cc1cc(NS(=O)(=O)c2ccc(N)cc2)nc(C)n1 | . | . | 5 | . | . | . | . | .
CC1(C)N=C(N)N=C(N)N1c1ccc(OCCCOc2ccccc2)c(Cl)c1 | -1% | -52% | 1 | 7% | -2 | . | . | .
COc1ccccc1NC(=O)CSc1nnnn1Cc1ccccc1 | 0% | -8% | -5 | 8% | 11 | . | . | .
c1ccc(CN2CCC3(CC2)Nc2ccccc2CO3)cc1 | -1% | -13%[7.66 µM] | 4 | 1% | -12 | . | . | .
SMILES | B2AR arrestin | a7 integrin act | D3 ag | IDH1 R132H inh | D3 antag | IDH1 autofl | IDH1 WT | IDH1 R132H conf
COc1ccc(N(C(=O)c2snc(C(N)=O)c2N)C(C(=O)NC2CCCC2)c2ccc(F)cc2)c(OC)c1 (configuration not stated) | 0% | 38% | -5 | ? | 3 | -2 | -7% | ?
Cc1ccccc1C(=O)Nc1ccc(C(=O)OCc2cc(=O)n3nc(C(C)C)sc3n2)cc1 | . | . | 8 | -6% | . | . | . | .
Cc1ccc(OCCCSc2nc(-c3ccc(C(C)(C)C)cc3)nc3cc(=O)[nH]n23)cc1C | . | . | 33* | 40µM* | . | 0 | ? | 25µM*
COc1ccc(-c2c(-c3ccsc3)oc(=O)c3cc(OC)c(OC)cc23)cc1 | 0% | 17% | 39* | 11µM* | 61 | 5 | 0% | 8.9µM*
Cc1cc2ccccc2n1-c1ccc(C(=O)N2CCC(C(=O)NCc3ccc(F)cc3)CC2)s1 | . | . | -3 | -7% | . | . | . | .
COc1cc(OC)c(/C=C2\SC(=O)N(CC(=O)Nc3ccccc3F)C2=O)c(OC)c1 | 0% | -29% | -6 | -4% | -12 | . | . | .
COc1ccc(NC(=O)c2oc3ccccc3c2NC(=O)Cc2ccc(F)cc2)c(OC)c1 | . | . | 1 | 5% | . | . | . | .
COc1ccc(C)cc1N(C(=O)c1snc(C(N)=O)c1N)C(C(=O)NC1CCCC1)c1ccc(F)cc1 (configuration not stated) | -1% | -20% | 3 | ? | 5 | 4 | 1% | 16µM*
